Source: PubChem BioAssay AID1159580 (chemical genetic matrix, 2015)
Where “and” joins values, the source holds several entries; their conditions need not be identical. Identical values can stand only once. In all, about 5,500 compounds went through this assay and about 2,000 (36%) were called active. Roughly 18% stayed inconclusive and do not appear here. No stated cut-off is given here; in the data, active means normalized growth mostly below about 0.91 (no sharp cut-off); inconclusive means no clear call, values can overlap the other calls; inactive means mostly above about 0.92. This is one part of the list.

Assay: chemical genetic growth profiling, strain panel (AID 1159580);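 further: tested at 20 µM; growth read once vehicle control cultures reached saturation at 30 °C; 1 = growth at the plate median or of vehicle wells; lower values mean less growth of the strain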
Conditions: S. cerevisiae deletion strains, growth OD

Measured: normalized growth

CC1CCCC(C)N1NC(=O)c1ccc(Cl)c(S(N)(=O)=O)c1 (stereo unspecified)
inactive: locus YAL013W, strain DEP1, active compounds read low 1 | locus YAL021C, strain ccr4, active compounds read low 1 | locus YAL026C, strain drs2, active compounds read low 1.03 | locus YAL030W, strain snc1, active compounds read low 0.989 | locus YBL061C, strain skt5, active compounds read low 1.02 | locus YBR009C, strain hhf1, active compounds read low 1.02 | locus YBR021W, strain FUR4, active compounds read low 1.09 | locus YBR023C, strain chs3, active compounds read low 1.01 | locus YBR171W, strain sec66, active compounds read low 1.03 | locus YBR229C, strain ROT2, active compounds read low 0.996 | locus YBR231C, strain swc5, active compounds read low 1.05 | locus YBR279W, strain paf1, active compounds read low 1 | locus YCL011C, strain gbp2, active compounds read low 0.932 | locus YCL016C, strain dcc1, active compounds read low 1.02 | locus YCL029C, strain bik1, active compounds read low 0.974 | locus YCL069W, strain vba3, active compounds read low 1 | locus YCR088W, strain abp1, active compounds read low 1.01 | locus YDL005C, strain med2, active compounds read low 1.01 | locus YDL035C, strain GPR1, active compounds read low 1.01 | locus YDL040C, strain nat1, active compounds read low 1.01 | locus YDL074C, strain BRE1, active compounds read low 0.991 | locus YDL101C, strain DUN1, active compounds read low 0.983 | locus YDL134C, strain PPH21, active compounds read low 1 | locus YDL185W, strain tfp1, active compounds read low 0.964 | locus YDL192W, strain arf1, active compounds read low 0.988 | locus YDR001C, strain nth1, active compounds read low 1.01 | locus YDR069C, strain doa4, active compounds read low 1.01 | locus YDR101C, strain arx1, active compounds read low 0.99 | locus YDR137W, strain rgp1, active compounds read low 1.01 | locus YDR150W, strain NUM1, active compounds read low 0.992 | locus YDR159W, strain sac3, active compounds read low 1.02 | locus YDR162C, strain NBP2, active compounds read low 0.997 | locus YDR195W, strain ref2 1 | locus YDR297W, strain sur2, active compounds read low 1.01 | locus YDR318W, strain mcm21, active compounds read low 1 | locus YDR334W, strain swr1, active compounds read low 1.02 | locus YDR335W, strain msn5, active compounds read low 1.02 | locus YDR388W, active compounds read low 0.998 | locus YDR392W, strain spt3, active compounds read low 1.03 | locus YDR502C, strain sam2, active compounds read low 0.993 | locus YEL003W, strain gim4, active compounds read low 1.02 | locus YEL037C, strain rad23, active compounds read low 1.02 | locus YEL061C, strain CIN8 (second series), active compounds read low 1.01 | locus YEL061C, strain CIN8, active compounds read low 1 | locus YER015W, strain faa2, active compounds read low 1.02 | locus YER016W, strain bim1, active compounds read low 1.02 | locus YER110C, active compounds read low 0.983 | locus YER111C, strain swi4, active compounds read low 1.01 | locus YER155C, strain BEM2 (second series), active compounds read low 1.04 | locus YER155C, strain BEM2, active compounds read low 1 | locus YER167W, strain BCK2, active compounds read low 0.997 | locus YFR010W, strain ubp6, active compounds read low 1.03 | locus YGL078C, strain dbp3, active compounds read low 0.997 | locus YGL086W, strain mad1, active compounds read low 1 | locus YGL167C, strain pmr1, active compounds read low 1.01 | locus YGL173C, strain kem1, active compounds read low 1.03 | locus YGL227W, strain vid30, active compounds read low 1.02 | locus YGL240W, strain doc1, active compounds read low 1.01 | locus YGL248W, strain PDE1, active compounds read low 1 | locus YGL253W, strain hxk2, active compounds read low 1.02 | locus YGR078C, strain PAC10, active compounds read low 0.983 | locus YGR135W, strain pre9, active compounds read low 0.993 | locus YGR229C, strain SMI1, active compounds read low 0.991 | locus YGR252W, strain gcn5, active compounds read low 1.2 | locus YHR013C, strain ard1, active compounds read low 1.01 | locus YHR027C, strain rpn1, active compounds read low 1.01 | locus YHR030C, strain SLT2, active compounds read low 0.998 and 0.962 | locus YHR079C, strain IRE1 (second series), active compounds read low 0.985 | locus YHR079C, strain IRE1, active compounds read low 0.949 | locus YHR094C, strain hxt1, active compounds read low 0.986 | locus YHR129C, strain ARP1, active compounds read low 0.984 | locus YHR142W, strain chs7, active compounds read low 1.01 | locus YHR200W, strain rpn10, active compounds read low 1 | locus YIL066C, strain RNR3, active compounds read low 0.995 | locus YIL073C, strain SPO22, active compounds read low 0.874 | locus YIL125W, strain kgd1, active compounds read low 0.956 | locus YIR030C, strain dcg1, active compounds read low 0.998 | locus YJL092W, strain hpr5, active compounds read low 1.02 | locus YJL095W, strain BCK1 (second series), active compounds read low 1.01 | locus YJL095W, strain BCK1, active compounds read low 0.972 and 0.992 | locus YJL115W, strain asf1, active compounds read low 1.01 | locus YJL129C, strain trk1, active compounds read low 1.03 | locus YJL134W, strain LCB3, active compounds read low 0.993 | locus YJL154C, strain vps35, active compounds read low 1.02 | locus YJL164C, strain tpk1, active compounds read low 1 | locus YJL166W, strain qcr8, active compounds read low 0.989 | locus YJL168C, strain set2, active compounds read low 0.993 | locus YJL187C, strain SWE1 (second series), active compounds read low 0.966 | locus YJR043C, strain POL32, active compounds read low 0.982 | locus YJR066W, strain TOR1, active compounds read low 0.962 | locus YJR075W, strain HOC1, active compounds read low 0.985
